Drawing on PubChem BioAssay AID818 (SRMLSC, 2007), this text covers viability for 91 compounds.

Screen size: about 140,000 compounds; about 2,100 (1.5%) were called active. This excerpt belongs to a sample that is enriched for actives. Values without a mark were called inactive.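 The calls were made as follows: active = viability at or under a set limit, the compound median less 4 SD (cut at about 6% in these data); inactive = the rest.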

By viability is commonly meant a read-out of living cells in per cent, often relative to untreated cells.

The experiment can be described thus: primary screen for growth suppressors in beta-catenin knockout HCT116 cells (colon tumor, human) (AID 818).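 Also: 0% = Hyamine 1622 control at 20 µM and 100% = untreated cell control.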 The following applies: CellTiter-Glo, 60 h, at 10 µM, hits give low values. A general note: ATP-based viability assays read luminescence as a measure of living cells.
Regarding `Cc1ccc(C(=O)Oc2coc(CSc3nnc(NC(=O)c4cccs4)s3)cc2=O)cc1C`, the viability is 96.1%.
The result for `O=C1c2ccccc2NC(c2ccc(-c3cccc(Cl)c3)o2)N1O` (stereo unspecified) reads 2.84% (active).
The result for `Cc1ccc(C(=O)NC(C)c2ccccc2)cc1Br` (stereo unspecified) reads 83.5%; that for `Cc1cc(C)c2nc(SCCC#N)nc(C)c2c1`, 109%.
With `O=C(O)C1CC(=O)N(Cc2cccnc2)C1` (stereo unspecified) the figure was 90.7%; with `CN1CCN(CC(=O)Nc2sc3c(c2C#N)CCC(C(C)(C)C)C3)CC1` (stereo unspecified), 3.32% (active); with `COC(=O)c1sc2ncccc2c1OCc1ccc(Cl)cc1Cl`, 67.4%.
Turning to `COc1ccc(S(=O)(=O)Nc2ccc(O)c(Sc3nc4ccccc4s3)c2)cc1`, the viability was 82.2%.
As for `Cc1ccccc1OC/C(O)=C(\C#N)c1nc2ccccc2[nH]1`, the viability was 78.6%.
The result for `COc1ccc(C2Nc3ccccc3C(=O)N2c2ccc(F)cc2)cc1Cn1nnc2ccccc21` (stereo unspecified) reads 69.3%; that for `O=C(Nc1cccc(Cl)c1)Nc1ccccc1NS(=O)(=O)c1cccs1`, 71.1%; that for `COc1cc2c(cc1O)C(SC)=NC(C)(C)C2`, 2.29% (active).
The result for `O=C(COc1ccc(/C=N/NC(=O)c2ccc(O)cc2)cc1)Nc1ccc([N+](=O)[O-])cc1` reads 64.3%.
As for `CSc1nc(N)c(C#N)c(-c2ccccc2Cl)c1C#N`, the viability is 89.2%.
The result for `N#C/C(=C(/O)COc1cccc2ccccc12)c1nc2ccccc2[nH]1` reads 79.3%; that for `CN1CCN(C(=O)/C(=C\c2cccs2)NC(=O)c2cccs2)CC1`, 90.3%; that for `Cc1ccc(NC(=O)COC(=O)CCc2nc3ccccc3n2-c2ccccc2)c(C)c1`, 79.9%.
The result for `CCCNC(=O)OC[C@H]1O[C@H](CCO/N=C/[C@@H](NS(=O)(=O)c2ccc(C)cc2)[C@H](C)/C=C/CC(=O)OC)C=C[C@@H]1Oc1ccc(OC)cc1` reads 0.62% (active); that for `O=C(CCC(=O)c1cccs1)NCc1ccccc1`, 88.8%.
For `CC(=O)c1sc(NC(=O)c2cccc3ccccc23)nc1C`, the viability is 87.1%.
On to `Cc1nn(-c2ccccc2)c(-n2cccc2)c1C(=O)O`, for which the viability was 95.6%.
The result for `COc1ccc(C(CC(=O)O)NC(=O)Cc2ccccc2)cc1` (stereo unspecified) reads 96.5%; that for `CC(Nc1nc(N2CCCC2)nc2ccccc12)c1ccccc1` (stereo unspecified), 1.19% (active); that for `Cc1ccc(CCCOC(=O)C[N+]2(C)CCCC2)cc1`, 97%.
As to `S=C(Nc1cccc(Cl)c1)Nc1ccc2cn[nH]c2c1`, the viability is 77.5%.
With `NC(=O)Nc1ccccc1C(=O)NCCc1ccccc1` the figure was 99.7%; with `CN(CC(=O)Nc1ccc(S(=O)(=O)N2CCCC2)cc1)Cc1ccc(Cl)c(Cl)c1`, 65.4%.
With `Cc1cccc(N2C(=O)SC(SC(=Nc3ccccc3)Nc3ccccc3)C2=O)c1` (stereo unspecified) the figure was 82.6%.
The result for `CC1=C(C)CC(C(=O)NNC(=O)c2csc3c2CCC(C(C)(C)C)C3)C(C(=O)O)C1` (stereo unspecified) reads 95.9%; that for `CCOC(=O)C1=C(c2ccc(OC)cc2)C(=O)c2ccccc2C1=O`, 1.16% (active); that for `CCOC(=O)C(NC(=O)CC(C)C)(Nc1sc2c(c1C(N)=O)CCCC2)C(F)(F)F` (stereo unspecified), 97.2%.
With `NC(N)=N/N=C/c1ccc(OCc2ccc(Cl)cc2Cl)cc1`, the viability is 1.64% (active).
In the case of `Cc1ccn(CC(=O)N2N=C(C(F)F)CC2(O)C(F)F)n1` (stereo unspecified), the viability is 101%.
With `COc1cccc2cc(C(=O)N3CCN(C(=O)c4ccccc4)CC3)c(=O)oc12` the figure was 100%; with `Cc1ccc2[nH]c(=O)c(CC=C(Cl)Cl)c(C)c2c1`, 88.7%; with `Cc1ccc(C(=O)NCC2CCCO2)o1` (stereo unspecified), 106%.
With `CCCC(NC(=O)c1ccco1)c1nc2ccccc2[nH]1` (stereo unspecified) the figure was 101%; with `Oc1ccc(/C=N/NC2=NCCCCC2)c(O)c1`, 94.7%.
The result for `CCOC(=O)c1nn(-c2ccccc2F)c2nc(Nc3ccccc3)cc(=O)n12` reads 94.3%; that for `Clc1cccc(CN2COc3c(cc(Cl)c4cccnc34)C2)c1`, 3.67% (active).
In the case of `COc1ccc(NS(=O)(=O)c2ccc(NC(=S)NC(=O)/C=C/c3ccc(C)cc3)cc2)nn1`, the viability is 84.3%.
The result for `COc1ccccc1/C=N\Nc1cc(C)nc(-n2nc(C)cc2C)n1` reads 3.9% (active); that for `CC1=CC(C)(C)Nc2ccc(OC(=O)C(Cc3ccccc3)N3C(=O)C4CCCCC4C3=O)cc21` (stereo unspecified), 44.7%.
The result for `CCCc1nc(SCC(=O)Nc2ccc(S(=O)(=O)N(C)C)cc2)c2ccccc2n1` reads 72.2%; that for `CC(C)CC[n+]1ccn(C2=C([O-])c3ccccc3C(=O)/C2=N\S(=O)(=O)c2ccccc2)c1`, 2.01% (active); that for `COc1ccccc1N=Cc1c(O)c2ccccc2oc1=O`, 84.7%.
As to `CC(=O)N1CC(C)c2scc(C)[n+]2-c2ccccc21` (stereo unspecified), the viability is 91.2%.
The result for `Nc1ccc(Nc2ccccc2)cc1` reads 5.41% (active); that for `S=C(NCc1ccc(Cl)cc1)NC12CC3CC(CC(C3)C1)C2`, 3.01% (active).
Regarding `O=C(Nc1cc(C(F)(F)F)ccc1Cl)C(=O)N1CCCCC1`, the viability was 99.1%.
With `CCOc1ccc2nc(Nc3nc4ccc(NC(C)=O)cc4s3)sc2c1` the figure was 74.6%; with `O=C(NCc1ccc2c(c1)OCO2)c1ccc2c(c1)C(=O)N(CC1CCCO1)C2=O` (stereo unspecified), 1.74% (active).
The result for `O=C(NN1C(=O)C2C3C=CC(C3)C2C1=O)c1ccco1` (stereo unspecified) reads 93.7%; that for `Cc1cc(C(C)(C)C)cc(C)c1N`, 100%; that for `CNC(=O)c1csc(-c2ccccc2)n1`, 96.8%.
The result for `CC(=O)Nc1ccc(NC(=O)C(C)OC(=O)c2ccccc2C(=O)c2ccc(Cl)c([N+](=O)[O-])c2)cc1` (stereo unspecified) reads 8.71%; that for `C=CCNC(=O)/C=C/c1ccc(C(C)C)cc1`, 90.7%; that for `c1ccc2c(c1)C(=NC1CCCCC1)NC2=NC1CCCCC1`, 5.56% (active).
Consider `O=C(CSc1nc2ccccc2[nH]1)c1cccs1`, for which the viability was 78.2%.
With `O=[N+]([O-])c1c(NCCO)cc(Sc2nc3ccccc3s2)c2nonc12` the figure was 1.67% (active).
For the compound `CCn1ncc(CNC(=O)C2(C)CC2(Br)Br)c1C` (stereo unspecified), the viability was 94.3%.
With `COc1ccc(C)cc1Nc1nc(-c2c(C)[nH]c3ccccc23)cs1` the figure was 89.8%; with `Cc1ccc(Cl)cc1N1CCN(C(=O)c2cccc3c(=O)c(C)c(-c4ccccc4)oc23)CC1`, 1.34% (active).
As for `O=C(/C(=C/c1cccc(Cl)c1)c1nc2ccccc2[nH]1)c1ccccc1`, the viability was 1.3% (active).
The result for `COC(=O)C(NC(=O)c1ccc(OC)cc1)(Nc1ncc(S(=O)(=O)c2ccc([N+](=O)[O-])cc2)s1)C(F)(F)F` (stereo unspecified) reads 77.8%; that for `Cc1ccc(-c2nc(-c3cccnc3)sc2CC(=O)Nc2ccc(C)c(Cl)c2)cc1`, 58.3%.
The result for `Oc1c(Br)cccc1/C=N/Nc1c(F)c(F)c(F)c(F)c1F` reads 51%.
The result for `Oc1ccc(Cl)cc1/C=N/c1nc2ccccc2[nH]1` reads 89.3%; that for `CCOc1ncccc1C(=O)N(CC)CC(=O)Nc1ccc(NC(C)=O)cc1`, 104%.
With `COC(=O)c1cc(NC(=O)Cc2ccccc2[N+](=O)[O-])ccc1Cl`, the viability was 80.7%.
Consider `CCOC(=O)c1cc2c(=O)n3ccccc3nc2n(CC(C)C)c1=NC(=O)c1c(-c2c(F)cccc2Cl)noc1C`, for which the viability is 66.4%.
With `Cc1cccc(CSc2ccc(-c3cccs3)nn2)c1` the figure was 75.7%; with `C=CCn1c(CCNC(=O)c2cccs2)n[nH]c1=S`, 99.3%.
The result for `CC(=O)COc1ccc2c(-c3ccccc3)cc(=O)oc2c1` reads 95.5%; that for `CCN1/C(=C/c2ccc3ccc(C)cc3[n+]2CC)Sc2ccccc21`, 2.41% (active).
With `COc1ccc(C2CC(c3ccccc3)=NN2C(=O)c2ccc(Cl)c([N+](=O)[O-])c2)cc1` (stereo unspecified) the figure was 10.9%; with `c1ccc(C2CNCc3c2ccc2ccccc32)cc1` (stereo unspecified), 11.3%.
For `Cc1cc(C)nc(NC(=O)c2cccc([N+](=O)[O-])c2)c1`, the viability is 97.8%.
The result for `Cc1cc2c(c(=O)n1Cc1ccco1)C(c1ccccc1)C(C#N)=C(N)O2` (stereo unspecified) reads 105%; that for `Cc1coc2c(O)cc3c(c12)OC1(N2CCCCC2)C(=O)NCCCC31` (stereo unspecified), 2.34% (active); that for `COC(=O)C1NN=C(C(=O)c2ccc(Br)cc2)C1c1cccc(Br)c1` (stereo unspecified), 96.8%.
With `Cc1ccc(C)c(NC(=O)CCC(=O)NNC(=O)c2cccs2)c1` the figure was 96.8%.
With `CCC(CC)C(=O)N1CCN(c2cccc(C)c2C)CC1` the figure was 43.6%.
On to `CCN1CN(Cc2ccccc2)CNC1=S`, for which the viability was 94.5%.
With `COc1cccc(NC(=O)Cc2ccc(C)cc2)c1` the figure was 99.6%; with `COc1ccc(NC(C(=O)Nc2cccc(C(C)=O)c2)c2ccccc2)cc1` (stereo unspecified), 84.6%.
Turning to `Cc1ccc(S(=O)(=O)N(Cc2ccc(Cl)cc2)c2ccccc2C(=O)NCc2cccnc2)cc1`, the viability was 81.5%.
The result for `CC(C)(C)SCCNC(=O)c1cccc([N+](=O)[O-])c1` reads 97.8%.
The result for `O=C(c1cccc(C(=O)N2CCN(c3ccc(F)cc3)CC2)c1)N1CCN(c2ccc(F)cc2)CC1` reads 47.4%; that for `O=C(Nc1cccc2ccccc12)c1onc2c1CCCC2`, 1.26% (active); that for `CCC(CC)C(=O)N1CC(=O)Nc2ccc(Br)cc2C1c1ccccc1` (stereo unspecified), 80.3%.
